The campaign covered roughly 52,000 compounds. About 1,700 (3.3%) were called active. Rule as the data show it: active = survival mostly below about 52% (no sharp cut-off); inactive = mostly above about 56%. The list comes from a sample in which actives are over-represented; it also holds similar structures and randomly drawn compounds.
These compounds were tested on Wild type (assay: growth inhibition of S. aureus wild type versus tarO mutant, primary screen, teichoic acid synthesis inhibitors, RN4220, OD600 (AID 463173)). Conditions: S. aureus RN4220 wild type/DeltatarO growth, OD600, 18 h, stronger effect = lower value, screened at 18.75 µg/mL (by protocol).

SMILES | survival
N#Cc1cc[n+](CC(=O)c2cccs2)cc1 | 102% (inactive)
N#Cc1ccccc1NC(=O)C(=O)NCCc1csc2nc(-c3cccc(F)c3)nn12 | 81% (inactive)
CC(=O)N1CCc2cc(CNC(=O)Nc3ccc(Br)c(C)c3)ccc21 | 85% (inactive)
Cc1cccc(OC(=O)c2cc(-c3ccc4c(c3)OCCO4)on2)c1 | -7% (active)
O=C(c1cc2c(=O)oc3ccccc3c2s1)N1CCN(c2cccc(Cl)c2)CC1 | 145% (inactive)
Cc1ccc(C(=O)N2CCN(c3ccccc3)CC2)cc1 | 112% (inactive)
Cc1ccccc1NC(=O)Cn1cc(S(=O)(=O)c2ccccc2)c(=O)c2ccccc21 | 105% (inactive)
O=C(COc1ccccc1)NS(=O)(=O)c1ccc(N=NN2CCOCC2)cc1 | 105% (inactive)
CCCCN(CCCC)c1nc(-c2ccccc2)nc2ccccc12 | -3% (active)
CC(NC(=O)c1cccc(NC(=O)c2nsc3ccccc23)c1)c1ccccc1 (stereo not given) | 111% (inactive)
CN(C)c1ccc(C(CNS(=O)(=O)c2ccc(F)cc2)N2CCCC2)cc1 (stereo not given) | 124% (inactive)
Cc1cccc(C)c1OCCCn1c(CCNC(=O)C2CCCCC2)nc2ccccc21 | 28% (active)
Fc1cccc(Cl)c1Cn1c(-c2cccs2)nc2ccccc21 | 26% (active)
Cc1cc(O)c(C(c2ccccc2)N2CCCCC2)c(=O)n1Cc1ccco1 (stereo not given) | 77% (inactive)
CCc1c(CN2CCN(c3ccc(F)cc3)CC2)csc1C | 75% (inactive)
CC1CCN(S(=O)(=O)c2ccc3nc(N4CCN(c5ccccc5)CC4)ccc3c2)CC1 | 77% (inactive)
CCCOC(=O)c1cccc(Nc2nc(C(=O)OCC)nc3ccccc23)c1 | 44% (inactive)
Cc1ccc(-c2noc(-c3ccc(N4CCN(C)CC4)c([N+](=O)[O-])c3)n2)cc1 | 85% (inactive)
COCCn1c(SCC(=O)Nc2cc(Cl)ccc2OC)nc2c([nH]c3ccccc32)c1=O | 132% (inactive)
Cc1ccc(S(=O)(=O)NCCc2cn3ccsc3n2)cc1 | 57% (inactive)
O=C(Cn1ccc2cc(S(=O)(=O)N3CCCCCC3)ccc21)NCc1ccccc1Cl | 73% (inactive)
CCOC(=O)c1cc(-c2ccccc2)n(CC(=O)Nc2cc(Cl)c(OC)cc2OC)c1C | 128% (inactive)
COC(=O)c1ccc(NC(=O)NC(C)c2c(-n3cccc3)sc(C)c2C)cc1 (stereo not given) | 89% (inactive)
O=C(COc1ccccc1)Nc1ccc2nc(SCCOc3ccccc3)sc2c1 | 94% (inactive)

SMILES | survival
Cc1ccc(CNC(=O)C2CCN(S(=O)(=O)c3cn(C)cn3)CC2)cc1 | 82% (inactive)
COc1ccc(C)cc1S(=O)(=O)Nc1cccc(-c2ccc(N3CCCC3)nn2)c1 | 77% (inactive)
Cc1oc2ncn(CC(C)C)c(=O)c2c1C(=O)Nc1cccc(C(F)(F)F)c1 | -3% (active)
Cc1ccc2oc(=O)n(CCNC(=O)Nc3ccccc3Cl)c2c1 | 90% (inactive)
COc1ccc(CNC(=O)CCCn2nc(C)c3c(C)n(-c4ccc(C)cc4)nc3c2=O)cc1OC | 71% (inactive)
Cc1ccc2onc(CC(=O)Nc3cccc(C(F)(F)F)c3)c2c1 | 92% (inactive)
Cc1ccc(-c2noc(CN(C(=O)COc3cc(C)cc(C)c3C)C(C)C)n2)cc1 | 1% (active)
CCCNC(=O)CSc1c2c(nc3ccc(Cl)cc13)CCCC2 | 72% (inactive)
COc1ccc(OCc2nnc(-c3ccccc3)o2)cc1 | 106% (inactive)
COc1ccc(NC(=O)CN2C(=O)CCc3cc(S(=O)(=O)N4CCOCC4)ccc32)c(OC)c1 | 66% (inactive)
CCOC(=O)c1cccc(NS(=O)(=O)c2c(C)nc3sc(C)cn3c2=O)c1 | 81% (inactive)
COc1cccc(C(=O)Nc2cc3c(cc2C(=O)c2ccc(C)cc2)OCCO3)c1 | 71% (inactive)
Cc1ccc(CN2C(=O)C(O)(c3c[nH]c4ccccc34)c3cc(Cl)ccc32)cc1 (stereo not given) | -11% (active)
Fc1ccc(-c2cn3cc(Cc4ccccc4Cl)sc3n2)cc1 | 53% (inactive)
O=C(CSc1nc2ccsc2c(=O)n1-c1ccc(Br)cc1)NCc1ccc(Cl)cc1 | 81% (inactive)
CCOc1ccc(CCNC(=O)c2ccc3c(c2)nc2n3CCOC2)cc1OCC | 63% (inactive)
Cn1c(=O)n(-c2ccc(F)c(Cl)c2)c(=O)c2sc3ccccc3c21 | 96% (inactive)
COC(=O)c1c(NC(=O)/C(C#N)=C/c2ccccc2)sc2c1C(C(=O)OC)CC2 (stereo not given) | 82% (inactive)
COc1ccc(C(=O)Nc2c(C(=O)c3ccccc3)oc3ccccc23)cc1 | 75% (inactive)
Cc1nc2nc[nH]n2c(=O)c1NS(=O)(=O)c1ccc(Br)cc1 | 84% (inactive)
CC(C)(C)OC(=O)N1CCC(c2c(C(=O)N3CCN(c4ccccn4)CC3)cnn2-c2ccc(F)cc2F)CC1 | 71% (inactive)
O=C1CCSc2ccc(S(=O)(=O)Nc3ccc(Cl)c(C(F)(F)F)c3)cc2N1 | 81% (inactive)
CC1CCCCN1CCCNC(=O)c1ccc2c(c1)sc1nc(-c3ccc(F)cc3)cn12 (stereo not given) | 26% (inactive)
Cc1nn(CC(=O)NCc2ccc(N(C)C)cc2)c(=O)c2c(C)n(-c3ccc(Cl)cc3)nc12 | 95% (inactive)

SMILES | survival
COc1ccc(-c2cc(C(=O)Nc3sc4c(c3C#N)CCCC4)no2)cc1OC | 80% (inactive)
COc1ccc(C(=O)/C=C/c2cn(CC(O)CN(CC(C)C)CC(C)C)c3ccccc23)cc1OC (stereo not given) | 60% (inactive)
Cc1nc2nc(SCC(=O)NCCc3ccc(Cl)cc3)nn2c(C)c1Cc1ccccc1 | 56% (inactive)
CCOC(=O)c1c(NC(=O)CCCOc2ccc(C(C)(C)C)cc2)sc2c1CCCC2 | 9% (active)
Cc1cccc(N2CCN(Cc3nnc(-c4ccc5c(c4)OCO5)o3)CC2)c1C | 83% (inactive)
COc1ccccc1-c1nc(S(=O)(=O)c2ccc(Cl)cc2)c(N2CCCCCC2)o1 | 70% (inactive)
COc1ccc(NC(=O)CCc2c(C)nc3c(-c4ccc(F)cc4)c(C)nn3c2C)c(OC)c1 | 78% (inactive)
Cc1ccc(CCNC(=O)c2ccc3c(c2)N(Cc2cccc(F)c2)C(=O)c2ccccc2S3)cc1 | 71% (inactive)
Cc1oc2ncn(CC(C)C)c(=O)c2c1C(=O)N(CCN(C)C)Cc1ccccc1 | 99% (inactive)
O=S(=O)(c1cccc(Cl)c1)c1nnn2c1nc(NC1CCCC1)c1sccc12 | 95% (inactive)
CCn1nc(C)c2c(-c3ccccc3)cc(=O)n(C(C)C(=O)NCc3ccc(C)cc3)c21 (stereo not given) | 127% (inactive)
O=C(CSc1ncc(CO)n1Cc1ccc(Cl)cc1)NCc1ccc(F)cc1 | 14% (active)
CC(=O)N1c2c(cc(Br)cc2S(=O)(=O)Nc2ccc(OC(F)(F)F)cc2)CC1C (stereo not given) | 105% (inactive)
CCOC(=O)c1cnc2ccc(C)cc2c1Nc1ccc(N(CC)CC)cc1 | -2% (active)
COc1ccc(CNS(=O)(=O)c2cnc(N)nc2)cc1 | -4% (active)
CC(C)N1CCc2nc(SCC(=O)Nc3cccc(F)c3)[nH]c(=O)c2C1 | 83% (inactive)
Cc1ccc(Cn2c(=O)n(Cc3ccco3)c(=O)c3sc4ccccc4c32)cc1 | 94% (inactive)
Cc1cccc(-n2c(Cc3ccccc3)nnc2SCc2nc(-c3cccs3)no2)c1 | 63% (inactive)
O=C1CC(c2ccccc2)Cc2[nH]c(=O)c(C(=O)Nc3cccc(Cl)c3)cc21 (stereo not given) | 0% (active)
Cc1ccc(-c2nn(-c3ccc(F)cc3F)c3c2cnc2ccc(F)cc23)cc1 | 65% (inactive)
O=C(c1cccs1)c1cn(CCOc2ccc(Cl)cc2)c2ccccc12 | 80% (inactive)
CCCOc1ccc(CNC(=O)Cn2cc3c(n2)-c2c(oc(C(=O)N4CCOCC4)c2C)CC3)cc1 | 96% (inactive)
Cc1nc2cccnc2n1C1CCN(C(=O)Nc2ccccc2C(F)(F)F)CC1 | 72% (inactive)
Cc1cccc(CC(=O)NC2CC(=O)N(c3ccccc3)C2)c1 (stereo not given) | -6% (active)

SMILES | survival
CCc1ccc(NC(=O)CSc2nc3c(sc4ccccc43)c(=O)n2CCCOC(C)C)cc1 | 80% (inactive)
Cc1cccc(CNC(=O)C2CCN(c3nc4ccc(Cl)cc4[nH]3)CC2)c1 | 79% (inactive)
O=C(Nc1ccccc1C(=O)NCc1ccccc1)c1ccco1 | 112% (inactive)
Cc1cc(C)n(-c2nc3ccccc3nc2N2CCN(c3cccc(C(F)(F)F)c3)CC2)n1 | 88% (inactive)
CCn1c(=O)cc(OCC(=O)N(C)c2cc(Cl)ccc2C)c2ccccc21 | 62% (inactive)
O=C(NC1CCCC1)C(c1ccccc1)N(C(=O)c1ccco1)C1CCCC1 (stereo not given) | 88% (inactive)
CCCCC(=O)N1c2ccccc2C(C)(c2ccccc2)CC1(C)C (stereo not given) | -2% (active)
CN(C)c1ccc(NC(=O)CSC2=Nc3ccccc3C3=NC(CC(=O)NCc4ccc5c(c4)OCO5)C(=O)N23)cc1 (stereo not given) | 124% (inactive)
CCCCN(C)CC(O)Cn1cc(/C=C/C(=O)c2ccc(OCC)cc2)c2ccccc21 (stereo not given) | 21% (active)
Cc1cc(C)cc(OCCCn2c(CCNC(=O)C3CCCCC3)nc3ccccc32)c1 | 27% (active)
CCC(=O)N1CCc2cc(Br)cc(S(=O)(=O)N3CCC(C(=O)Nc4ccccc4CC)CC3)c21 | 89% (inactive)
CCOC(=O)c1c(NC(=O)/C=C/c2ccc(OCC)cc2)sc2c1CCC2 | 139% (inactive)
Cc1ccc(Cn2c(=O)n(Cc3ccccc3)c(=O)c3c(C)c(C)sc32)cc1 | 83% (inactive)
NC(=S)N/N=C/c1ccccc1OCC(=O)O | 96% (inactive)
CCc1ccc(-c2cc(C)no2)cc1S(=O)(=O)NCc1ccco1 | 76% (inactive)
COc1ccc(OC)c(NC(=O)C2=C(C)C(=O)OC23CCCCCC3)c1 | 129% (inactive)
CCOc1ccccc1CNC(=O)C(CC)n1nc(C)c2c(C)n(-c3ccccc3)nc2c1=O (stereo not given) | 88% (inactive)
COc1cccc(CNC(=O)CCC(=O)N2CC3CCCN3c3ccccc32)c1 (stereo not given) | 65% (inactive)
O=c1n(Cc2ccc(F)cc2)nc2n1-c1cc(Cl)ccc1OC2 | 76% (inactive)
COc1ccc(Cn2c(CO)cnc2SCc2ccccc2)cc1 | 69% (inactive)
CCOc1ccc(NC(=O)/C(C#N)=C\c2cc(C)n(C)c2C)cc1 | 103% (inactive)
CCN(Cc1ccccc1)S(=O)(=O)c1ccc(F)c(C(=O)Nc2cc(C(F)(F)F)ccc2Cl)c1 | -1% (active)
CCN(CC)C(=O)Cn1c(=O)sc2ccccc21 | 105% (inactive)

Reference: PubChem BioAssay AID463173 (ICCB-Longwood Screening Facility, Harvard Medical School, 2010)
